# Hit rate of the full screen: of about 310,000 compounds, about 11,000 (3.5%) were called active. Not shown: some 8% with an inconclusive outcome. Shown is part of a subset that was picked to be rich in actives. A call without a number means that no potency is given here. Unmarked numbers belong to inactive results. Calls come from the whole dose curve; as a rule, active = well fitted inhibition curve with a large enough effect; inconclusive = small, poorly fitted or top-dose-only effect, or effect the other way; inactive = flat fitted curve, though single readings scatter.
# Assay: VP16 counterscreen qHTS for inhibitors of ROR gamma transcriptional activity;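 note: Gal4-VP16 expression switched on by copper sulfate through the metallothionein promoter; nearly all actives have a fitted effect of over 50% in size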
# Conditions: Drosophila S2 Gal4-VP16 UAS-luciferase, luminescence, 20 h; series mostly up to 53.6 µM
# Text: NIH Molecular Libraries Probe Production Network [MLPCN]
# NIH Chemical Genomics Center [NCGC]
# Assay Provider: Dan Littman, New York University
# The retinoic acid-related orphan receptor (ROR) gamma is a transcription factor that has a central role in the differentiation of Th17 cells, a subset of T helper cells that secrete the inflammatory cytokines IL-17, IL-17F, and IL-22. Th17 cells have been implicated in graft versus host disease, autoimmune disease and asthma. ROR gamma is induced in naive T helper cells in the presence of TGF-beta combined with IL-6, IL-21, or IL-23, and thereafter directs the expression of the Th17 lineage cytokines. To identify nonspecific inhibitors, a Drosophila Schneider cell line was stably transfected with two vectors: a gene expressing a fusion of the Gal4 DNA binding domain and VP16 transactivation domain under the control of the metallothionine promoter and a Photinus luciferase reporter regulated by the Gal4 binding site enhancer, UAS. […] Small molecule inhibitors that inhibit components common to the RORgt and VP16 assays, such as the Gal4 DNA binding domain or the UAS luciferase reporter, will be active in both assays and thus scored as nonspecific.
# For screening, 600 cells in 4 uL/well were dispensed into white solid 1536-well plates (Grenier) using a solenoid-based dispenser. Following transfer of 23 nL compound or DMSO vehicle by a pin tool, the plates were incubated 1 hr at ambient temperature, and 1 uL/well copper sulfate (700 uM final concentration) was added. The plates were centrifuged 15 s at 1000 RPM and incubated 20 hr at ambient temperature. After addition of 1.5 uL Photinus luciferase detection reagent, the plates were incubated 10 min at ambient temperature and then read by a ViewLux (Perkin Elmer) to detect luminescence.
# Potency is the fitted concentration of half-maximal effect.
SMILES,Potency,"activity, negative = inhibition"
c1ccc(-c2noc(-c3cccs3)n2)nc1,12.6 µM (active),–
O=C(Nc1ccc2nc3n(c(=O)c2c1)CCCCC3)c1ccccc1Cl,inactive,–
COc1ccc(C)cc1Nc1nc(-c2c(C)[nH]c3ccccc23)cs1,inactive,–
CCCn1c(C(Cc2ccccc2)NC(=O)COC)nc2ccccc21 (stereo unspecified),inactive,–
CCOC(=O)c1c(C)[nH]c(=S)c(C#N)c1-c1ccccc1,17.8 µM (active),–
S=C(NCCCc1ccccc1)Nc1ccc(Br)cc1,10 µM (active),–
O=C(/C=C/c1ccc2c(c1)OCCO2)c1ccc(O)cc1,4.47 µM (active),–
O=C(c1cc(C(F)(F)F)cc(C(F)(F)F)c1)N1CCC2(CC1)CN(c1ccncc1)C2,inactive,–
CN(Cc1nc2ccccc2c(=O)[nH]1)Cc1cc(=O)oc2ccc3ccccc3c12,inactive,–
Nc1nonc1-n1nnc(C(=O)N/N=C/c2c[nH]c3ccccc23)c1-c1ccccc1,inactive,–
CCc1ccc(/C=C2\SC(N3CCOCC3)=NC2=O)cc1,inactive,–
COc1ccc(C(=O)/C=C/Nc2ccccn2)cc1,3.55 µM (active),–
CCN(Cc1ccncc1)C(=O)CCc1ccccc1,inactive,–
COc1cccc2c(N/N=C/c3ccco3)cc(C)nc12,inactive,–
COc1cccc2sc(NNC(=O)c3nc4ccccc4s3)nc12,2 µM (active),–
Cc1c(C)c(C)c2[nH]c(=S)[nH]c2c1C,10 µM (active),–
O=C(COc1ccc(Cl)cc1)NCCS(=O)(=O)N1CCN(c2ccc(F)cc2)CC1,inactive,–
COc1cccc(NC(=O)c2ccccc2N(Cc2ccccc2)S(C)(=O)=O)c1,inactive,–
CCOC(=O)c1c(S(=O)(=O)Nc2ccc(CN3CCC(C)CC3)cc2)c(C)n(C)c1C,inactive,–
O=C(NCCc1ccc(Cl)cc1)c1cccc(N2CCCC2=O)c1,inactive,–
COc1ccc(-c2noc(CNC(=O)C(C)Oc3ccccc3)n2)cc1 (stereo unspecified),inactive,–
CCCCn1c(=S)[nH]c2ccccc2c1=O,5.01 µM (active),–

SMILES,Potency,"activity, negative = inhibition"
Cc1cccc(C)c1N1C(=O)CN(Cc2ccccc2)C1=S,inactive,–
COc1cc2c(cc1OC)CN(C(=O)c1cc(S(=O)(=O)N3CCCCC3)ccc1Cl)CC2,inactive,–
Cc1ccc(OS(=O)Nc2cccc3nccnc23)cc1 (stereo unspecified),3.16 µM (active),–
COc1ccc(-c2nn(-c3ccccc3)cc2/C=N/Nc2ccccn2)cc1OC,8.91 µM (active),–
S=C(NCc1cccnc1)Nc1ccc(Cl)cc1Cl,inactive,–
Nc1nonc1-n1nnc(C(=O)N/N=C/c2cc(Br)ccc2O)c1CSC1=NCCS1,4.47 µM (active),–
Cc1cc(O)cc(O)c1C(=O)Cc1cnn(-c2ccccc2)c1,0.355 µM (active),–
COc1cccc(NC(C)=[N+](C)CCNS(=O)(=O)c2ccc(Cl)cc2)c1,inactive,–
CCOC(=O)/C(=C\c1ccc([N+](=O)[O-])cc1)C(=O)c1cc(C(C)=O)c(Nc2ccccc2)s1,5.62 µM (active),–
CCOC(=O)c1sc(NC(=O)c2cc(S(=O)(=O)N3CCOCC3)ccc2C)nc1C,inactive,–
C=CCN1CCN(C(=O)CCCc2ccccc2)CC1,7.94 µM (active),–
Cc1ccc2c(=O)cc(C(=O)NCCc3ccc(S(N)(=O)=O)cc3)oc2c1C,inactive,–
CCOc1ccccc1/C=N/NC(=O)CNC(=O)COc1ccccc1,inactive,–
CN(C)S(=O)(=O)c1ccc(NC(=O)N2CCOCC2)cc1,inactive,–
CCOC(=O)c1c(NC(=O)C2(C)Cc3ccccc3C(=O)O2)sc2c1CCCC2 (stereo unspecified),inactive,–
CC1CCN(S(=O)(=O)c2ccc(NC(=O)C3CC(=O)N(c4ccccc4)C3)cc2)CC1 (stereo unspecified),inactive,–
CC1C(=O)N(Cc2ccccc2)c2ccccc2N1C(=O)c1ccccc1 (stereo unspecified),inactive,–
Clc1ccc(-c2nnc(SCc3nc4ccccc4s3)o2)cc1,inactive,–
NS(=O)(=O)c1ccc(CCNC(=O)c2nc(CS(=O)(=O)c3ccc(Cl)cc3)no2)cc1,inactive,–
Cc1cn([C@H]2CC(F)[C@@H](CO)O2)c(=O)[nH]c1=O (stereo partly specified),inactive,–
CCN(C(=O)C1CCCN(c2nc(-c3ccc(OC)cc3)no2)C1)c1ccc(OC)cc1 (stereo unspecified),inactive,–
COc1cc(C(C(=O)NC2CCCC2)N(Cc2ccccc2)C(=O)c2snc(C(N)=O)c2N)ccc1O (stereo unspecified),inactive,–

SMILES,Potency,"activity, negative = inhibition"
Cc1ccc(S(=O)(=O)NC2CCCCCC2)cc1C(N)=O,inactive,–
CCOc1ccc(CC(=O)NC2CCN(Cc3ccccc3)CC2)cc1,inactive,–
CCc1cccc(CC)c1NC(=S)Nc1ccc2cn[nH]c2c1,inactive,–
COc1cc(/C=N/N2CCN(c3ccccc3)CC2)ccc1OC(C)=O,inactive,–
Cn1nccc1/C=N\NC(=O)c1ccc(Cl)cc1,inactive,–
CC(C)c1nc(CNC(=O)CC2C(=O)NCCN2Cc2cccc(F)c2F)cs1 (stereo unspecified),inactive,–
COc1ccc(NC(=O)c2cccc3c2C(=O)N(CC2CCCO2)C3)cc1OC (stereo unspecified),inactive,–
COc1ccc(CNc2cc(C)cc(C)c2)cc1OC,inactive,–
FC(F)(F)Oc1ccc(NC(=S)NCc2ccccc2)cc1,11.2 µM (active),–
Cn1cc(S(=O)(=O)Nc2ccc(Cl)cc2Cl)c(=O)n(C)c1=O,inactive,–
COc1ccc2c(C)c(CCC(=O)NC3CC3)c(=O)oc2c1C,inactive,–
Cc1nn(-c2ccccc2)c2c1c(C)c(CCC(=O)NCC1CCCO1)c(=O)n2C (stereo unspecified),inactive,–
NC(=O)c1oc2ccccc2c1NC(=O)Cc1ccccc1,inactive,–
O=C(CCS(=O)(=O)c1ccccc1)NC1CCCC1,inactive,–
Cc1cc(C(=O)CSc2nc(N)cc(=O)[nH]2)c(C)n1-c1cccc(F)c1,17.8 µM (active),–
Cc1ccc(CNC(=O)c2c(-c3ccccc3)noc2C)cc1,inactive,–
CCCc1nc(SCC(=O)N2CCCC2)c2c(=O)n(C)c(=O)n(C)c2n1,inactive,–
COc1ccc(C(=O)NC(C)c2nccs2)cc1OC1CCN(C(C)C)CC1 (stereo unspecified),inactive,–
Cc1cc2[nH]ncc2cc1NC(=S)NC(=O)c1ccccc1,inactive,–
COc1ccc(CN2CN(C3CCCC3)CSC2=S)cc1,11.2 µM (active),–
CC1=NN(C(=O)CCc2ccccc2O)C(O)(C(F)(F)F)C1 (stereo unspecified),12.6 µM (active),–
CCOC(=O)c1[nH]cnc1C(=O)Nc1ccccc1C,inactive,–

SMILES,Potency,"activity, negative = inhibition"
O=C(CCNS(=O)(=O)c1cccs1)N1CCN(c2ccc(F)cc2)CC1,inactive,–
Oc1c(C=Nc2cccc3nsnc23)ccc2ccccc12,inactive,–
CCn1cc(CN2CCN(CC(C)(C)C)C(CCO)C2)c2ccccc21 (stereo unspecified),inactive,–
O=C(CCC1CCCN(C(=O)c2ccc(F)c(F)c2)C1)N1CCN(c2ccccn2)CC1 (stereo unspecified),inactive,–
Cc1onc(-c2ccccc2)c1C(=O)Nc1ccccc1C#N,inactive,–
Cc1nn(-c2ccccc2)c(C)c1C(=O)OCC(=O)NC(=O)NC1CCCCC1,inactive,–
COc1cc(NC(=S)NCc2ccc(S(N)(=O)=O)cc2)cc(OC)c1,inactive,–
COc1ccc(NC(=O)c2sc3nc(C)nc(N4CCN(c5ccccn5)CC4)c3c2C)c(OC)c1,inactive,–
CN(CCc1ccccn1)C(=O)c1ccc(OC2CCN(CCc3ccccc3)CC2)cc1,inactive,–
CCOC(=O)C1CCN(C(=O)C2CCCN(S(=O)(=O)c3ccc(OC)c(Cl)c3)C2)CC1 (stereo unspecified),inactive,–
CCCCN1C(=S)NC[C@@H]1C(C)CC (stereo partly specified),10 µM (active),–
CCc1nnc(NC(=O)c2ccc(S(=O)(=O)NC3CCCCC3)cc2)s1,–,0.424% [at 0.365 µM]
Cc1cnc(NC(=O)c2ccccn2)s1,4.47 µM (active),–
CCCCN1CCNC1=S,inactive,–
Cc1ccc(NC(=O)C2CCCN2S(=O)(=O)c2cccc3cccnc23)c(C)c1 (stereo unspecified),inactive,–
COc1cccc(-c2nc(CS(=O)CC(=O)NCc3ccc(F)cc3)c(C)o2)c1 (stereo unspecified),inactive,–
Cc1ccc(C(=O)CCC(=O)N(C)CC(=O)Nc2c(Cl)cccc2Cl)cc1,inactive,–
Clc1ccc(CN2CCN(/N=C/c3cccnc3)CC2)cc1,inactive,–
O=C(NCC(=O)N1CCN(c2ccccc2O)CC1)c1ccc2ccccc2c1,inactive,–
COc1ccc(NC(=O)c2cn(-c3ccccc3)nc2SC)cc1,inactive,–
COc1ccccc1N1CC(C(=O)Nc2nnc(SCC(=O)NCC3CCCO3)s2)CC1=O (stereo unspecified),inactive,–
Cc1ccccc1CNC(=O)CCC(=O)N1Cc2ccccc2Oc2ncccc21,inactive,–

SMILES,Potency,"activity, negative = inhibition"
N#Cc1ccc(C2N=C(c3ccccc3)NO2)cc1 (stereo unspecified),inactive,–
C/C(=N/OC(=O)c1ccc(Br)cc1)c1ccc(C)cc1,inactive,–
C[C@@H](NC(=O)OC(C)(C)C)c1nnc(S(=O)(=O)Cc2ccccc2)o1,4.47 µM (active),–
CCCCC(=O)NCc1ccc(F)cc1,inactive,–
Cc1ccc(OCC(=O)NC(C)c2ccccc2)cc1C (stereo unspecified),inactive,–
Cc1ccc(-c2noc(C3CCCN(C(=O)c4cccc(Cl)c4)C3)n2)o1 (stereo unspecified),inactive,–
CC(=O)c1ccc(NC(=O)c2ccc(-n3cncn3)c([N+](=O)[O-])c2)cc1,inactive,–
CSc1ncc(Cl)c(C(=O)Nc2cc(C)ccc2C)n1,inactive,–
CCN(C(=O)c1cc([N+](=O)[O-])ccc1NCc1cccnc1)c1ccccc1,inactive,–
CC1CC(C)CN(CCOc2cccc3ccccc23)C1 (stereo unspecified),inactive,–
Clc1ccc(-c2cc(-c3ccccn3)on2)c(Cl)c1,7.08 µM (active),–
CCOc1c(OC)cccc1C(=O)NCC1(c2ccccc2)CCCC1,inactive,–
Cc1ccc(-n2ncc3c2CCCC3NC(=O)c2cnccn2)cc1C (stereo unspecified),inactive,–
COc1ccc2[nH]c3nc(SCC(=O)NC4CC4)nnc3c2c1,inactive,–
CCOC(=O)c1c(-c2ccc(-c3ccccc3)cc2)csc1NC(=O)CCC(=O)O,inactive,–
COc1ccc(CNC(=O)C(C)NCc2ccccc2Cl)cc1 (stereo unspecified),inactive,–
CC1CCN(c2ccc(C(=O)NCc3ccc4c(c3)OCO4)cc2[N+](=O)[O-])CC1,inactive,–
CC1CCN(C(=O)c2ccccc2NC(=O)Cc2ccccc2)CC1,inactive,–

# Reference: PubChem BioAssay AID2546 (National Center for Advancing Translational Sciences (NCATS), 2010)
